# Measurements reported in patent US20060069055, “Delivery of polynucleotides” (published 2006).
# Target: NF-kB p65/p50 heterodimer (Homo sapiens, UniProt Q04206;P19838 Q04206:1-551,P19838:1-433)
# Assay: EMSA
# Settings: protein: extract; tags: nuclear extract of LPS-stimulated THP-1 cells; dsDNA, one strand shown
# Source text: The EMSA assay was employed to characterize oligonucleotide decoys for the NF-κB transcription factor. […] Using the above modified oligonucleotides to compete for binding for the above-mentioned NF-κB family members, it was possible to compare the binding affinity of these oligonucleotides against the high affinity radiolabeled probe and each other. This assay has also enabled the design of a decoy which selectively binds particular members of the NF-κB family. By using increasing concentrations of various oligonucleotides, it was observed that, by deleting or changing targeted residues in the binding site, it was possible to specifically decrease the binding of the decoy molecule to p50/p50 homodimers, while retaining the affinity for p65/p50 and cRel/p50 heterodimers.
# The NF-κB gel shift assays (EMSA) were performed as follows. A double-stranded oligonucleotide containing a consensus NF-κB binding site (5′ […].GGC 3′) (SEQ ID NO: 26) was end-labeled with γ³²P-ATP using T4 Polynucleotide Kinase (Promega). One microgram of a nuclear extract prepared from LPS stimulated THP-1 cells (human monocyte cell line) was incubated with 35 fmol of radiolabeled probe in the presence or absence of competing unlabeled NF-κB double-stranded oligonucleotides (dsODN) or scrambled dsODN. The incubations were carried out at room temperature for 30 minutes in a 20 μl reaction volume composed of 10 mM Tris-HCl pH 8, 100 mM KCL, 5mM MgC12, 2mM DTT, 10% Glycerol, 0.1% NP-40, 0.025% BSA and 1 μg Poly-dIdC. The reactions were loaded onto a 6% polyacrylamide gel, subjected to electrophoresis and dried. The dried gels were imaged and quantitated using a Typhoon 8600 Phosphorlmager (Amersham) and ImageQuant software. The identity of the NF-κB proteins contained in complexes bound to the radiolabeled oligonucleotide probe were identified by pre-incubating the reactions for 5 minutes with individual antibodies specific for each member of the NF-κB family prior to the addition of the radiolabeled probe.
# Chain of NF-kB p65/p50 heterodimer (Q04206 whole entry, chain 1 of 2): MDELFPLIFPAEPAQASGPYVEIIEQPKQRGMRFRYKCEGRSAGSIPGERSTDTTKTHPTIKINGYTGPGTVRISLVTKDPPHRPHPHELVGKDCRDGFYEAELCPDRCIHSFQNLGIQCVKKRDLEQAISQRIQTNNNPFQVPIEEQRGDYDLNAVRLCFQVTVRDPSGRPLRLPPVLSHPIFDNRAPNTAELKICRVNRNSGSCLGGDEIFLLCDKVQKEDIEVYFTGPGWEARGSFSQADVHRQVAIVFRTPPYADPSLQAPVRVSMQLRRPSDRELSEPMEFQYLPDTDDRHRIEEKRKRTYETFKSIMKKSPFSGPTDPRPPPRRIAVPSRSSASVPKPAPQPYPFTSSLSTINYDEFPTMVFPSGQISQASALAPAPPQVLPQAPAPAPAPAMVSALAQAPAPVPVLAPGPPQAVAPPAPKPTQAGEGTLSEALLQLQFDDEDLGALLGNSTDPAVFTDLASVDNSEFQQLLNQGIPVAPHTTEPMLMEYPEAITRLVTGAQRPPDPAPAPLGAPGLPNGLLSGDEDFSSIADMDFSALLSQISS
# Chain of NF-kB p65/p50 heterodimer (P19838 1-433, chain 2 of 2): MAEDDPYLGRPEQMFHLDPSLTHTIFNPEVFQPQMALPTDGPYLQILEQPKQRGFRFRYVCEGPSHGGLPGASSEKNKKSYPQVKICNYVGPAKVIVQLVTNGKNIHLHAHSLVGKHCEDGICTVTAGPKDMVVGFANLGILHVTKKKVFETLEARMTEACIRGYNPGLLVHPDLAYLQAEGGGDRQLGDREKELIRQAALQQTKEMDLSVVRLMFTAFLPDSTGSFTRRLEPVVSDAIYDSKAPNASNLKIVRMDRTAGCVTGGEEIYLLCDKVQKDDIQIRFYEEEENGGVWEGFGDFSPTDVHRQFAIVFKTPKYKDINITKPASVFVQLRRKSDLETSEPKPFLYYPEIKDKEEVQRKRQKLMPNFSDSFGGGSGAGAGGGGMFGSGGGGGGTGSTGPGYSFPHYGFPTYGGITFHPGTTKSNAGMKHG
row,Sequence,IC50 [fold molar excess]
1,AGTTGAGGATTTCCCAGGC,54
2,TGAGGACTTTCCAGGCTC,92
3,TCGGATTTCCTC,74
4,AGTTGAGGATTTCCAGGC,73
5,ATGGACTTTCCGT,72.5
6,TTGAGGACTTTCCAGGC,87
7,TGAGGACTTTCCAGGC,93
8,TTGAGGACTTTCCAGGCTC,87
9,TCGGACTTTCCTC,81
